Measurements reported in PubChem BioAssay (NCI).
About 79,000 compounds went through this panel and 15% of them were active in at least one assay; those are over-represented in the sample as a whole. Unmarked numbers belong to inactive results. Activity calls are given as the source filed them. No stated cut-off is given here; in the data, active means growth inhibition above about 70%; inactive means the rest.

Tests used:
[1] = NCI Yeast Anticancer Drug Screen. Data for the rad50 strain (AID 155);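 further: 0% = growth of vehicle-only cultures of the same strain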; details: S. cerevisiae rad50 strain growth inhibition, hits give high values
Procedure, shortened: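 Vehicle-treated cultures provide the reference for the growth inhibition reported for compound-exposed, repair-deficient yeast.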

[2] = NCI Yeast Anticancer Drug Screen. Data for the mec2-1 strain (AID 157); details: S. cerevisiae mec2-1 strain, hits give high values
Procedure, shortened: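 Yeast mec2-1 mutant treated with compound. Readout: growth inhibition vs vehicle controls.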

[3] = NCI Yeast Anticancer Drug Screen. Data for the sgs1 mgt1 strain (AID 161);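 further: 0% = growth of cultures given vehicle only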; details: S. cerevisiae sgs1 mgt1 strain, hits give high values
Procedure, shortened: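 Test agents were incubated with a DNA-repair-mutant yeast strain. Growth was then read and compared against vehicle-treated controls.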

[4] = NCI Yeast Anticancer Drug Screen. Data for the cln2 rad14 strain (AID 165);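 further: 0% = growth equal to vehicle treated cultures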; details: S. cerevisiae cln2 rad14 strain, hits give high values
Procedure, shortened: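 cln2 rad14 yeast strain; compound exposure; growth inhibition read vs vehicle controls.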

[5] = NCI Yeast Anticancer Drug Screen. Data for the bub3 strain (AID 167); details: S. cerevisiae bub3 mutant strain, hits give high values
Procedure, shortened: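 Mutant yeast screening strain plus compound; vehicle-treated cultures serve as the 0% inhibition reference.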

[6] = NCI Yeast Anticancer Drug Screen. Data for the mlh1 rad18 strain (AID 175); details: S. cerevisiae mlh1 rad18 strain growth inhibition, hits give high values
Procedure, shortened: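 Yeast w/ defined DNA-repair lesions; compound exposure; growth vs vehicle controls → % inhibition.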

[7] = at 5.0 µM (retest, dose inferred, filed as 0.5)
[8] = at 50.0 µM (retest, dose inferred, filed as 5.0)

SMILES	growth inhibition [1, 7]	growth inhibition [1, 8]	growth inhibition ([1]; at 50.0 µM)	growth inhibition [2, 7]	growth inhibition [2, 8]	growth inhibition ([2]; at 50.0 µM)	growth inhibition [3, 7]	growth inhibition [3, 8]	growth inhibition ([3]; at 50.0 µM)	growth inhibition [4, 7]	growth inhibition [4, 8]	growth inhibition ([4]; at 50.0 µM)	growth inhibition [5, 7]	growth inhibition [5, 8]	growth inhibition ([5]; at 50.0 µM)	growth inhibition [6, 7]	growth inhibition [6, 8]	growth inhibition ([6]; at 50.0 µM)
C/C(=N/NC(=S)Nc1ccccc1Cl)c1ccccn1	-1%	19%	70.4% (active)	-30%	11%	50.1%	-51%	22%	81.3% (active)	3%	5%	78.3% (active)	-37%	17%	56.2%	-21%	20%	77.2% (active)
[O-]c1c(-c2cccc3ccccc23)sc(-c2cccc3ccccc23)[n+]1-c1ccccc1	5%	92% (active)	70.7% (active)	10%	95% (active)	55.2%	8%	92% (active)	50.1%	-2%	93% (active)	52.6%	-2%	93% (active)	46.1%	5%	92% (active)	78.7% (active)
C#CC(O)c1ccc(Cl)cc1Cl (configuration not stated)	9%	96% (active)	99% (active)	-2%	95% (active)	99.5% (active)	0%	92% (active)	95.3% (active)	-1%	94% (active)	99.2% (active)	5%	96% (active)	99% (active)	6%	98% (active)	99.1% (active)
CN1C/C(=C\c2ccccc2)C(=O)C(c2ccccc2)C1 (configuration not stated)	-1%	94% (active)	1.9%	0%	95% (active)	19.9%	0%	96% (active)	28.8%	1%	94% (active)	-20.6%	-7%	95% (active)	77.2% (active)	-1%	95% (active)	31.4%
COCc1ccc([N+](=O)[O-])o1	17%	89% (active)	71.5% (active)	1%	35%	21.6%	11%	76% (active)	78.7% (active)	6%	24%	7.65%	2%	36%	1.2%	17%	84% (active)	66.2%
Nc1ncnc2c1ncn2CC(O)CN(CCO)CCO (configuration not stated) (tested in a mixture with another compound)	-24%	-1%	-5%	-10%	-7%	-3.15%	-11%	-3%	-12.1%	-12%	4%	18.8%	7%	15%	2%	-15%	-17%	22.2%
O=C1C=CC(=O)N1c1ccc(-c2nc3ccccc3o2)cc1	66%	92% (active)	86.2% (active)	70% (active)	91% (active)	88.9% (active)	100% (active)	96% (active)	91.5% (active)	81% (active)	96% (active)	88% (active)	100% (active)	87% (active)	88.5% (active)	82% (active)	90% (active)	90% (active)
CCCCCCCCCc1cccc(N2C(N)=NC(N)=NC2(C)C)c1	99% (active)	88% (active)	99.3% (active)	100% (active)	28%	99.6% (active)	99% (active)	42%	99.6% (active)	99% (active)	19%	99% (active)	98% (active)	12%	99.4% (active)	99% (active)	29%	99.4% (active)
Oc1ccc(-c2ccccc2)cc1Cl	-1%	98% (active)	99.2% (active)	-12%	99% (active)	99.7% (active)	-3%	99% (active)	99.7% (active)	-11%	98% (active)	97.5% (active)	-23%	98% (active)	99.4% (active)	-5%	99% (active)	99% (active)
CCN(CC)c1c(C(=O)/C=C/c2ccc(F)cc2)c(-c2ccccc2)nn(C)c1=O	29%	29%	87.9% (active)	2%	2%	90.6% (active)	12%	12%	70.5% (active)	16%	16%	90.3% (active)	-3%	-3%	90.3% (active)	1%	1%	86.2% (active)
Cc1c2cnccc2c(C)c2c1c1ccccc1n2CCCN	22%	73% (active)	91.7% (active)	14%	33%	67.6%	5%	50%	77.3% (active)	17%	32%	72.3% (active)	29%	35%	84.6% (active)	16%	58%	82.1% (active)
CC(C(=O)c1ccc2cc(Br)c3ccccc3c2c1)N(C)C (configuration not stated)	-6%	99% (active)	99.4% (active)	1%	99% (active)	98.5% (active)	-14%	100% (active)	99.2% (active)	-5%	99% (active)	99.5% (active)	25%	99% (active)	99.4% (active)	5%	99% (active)	99.3% (active)
BrCC1(CBr)COC1	4%	47%	3.85%	5%	64%	2.2%	6%	56%	7.75%	-3%	30%	-8.15%	29%	94% (active)	87% (active)	2%	87% (active)	9.45%
CCCCCCCCCCCCCC(=O)NO	97% (active)	97% (active)	89.2% (active)	99% (active)	98% (active)	91.3% (active)	99% (active)	98% (active)	92.8% (active)	89% (active)	96% (active)	88.2% (active)	99% (active)	98% (active)	90.2% (active)	99% (active)	97% (active)	89.1% (active)
O=C(/C=C/c1ccccc1)CCN1CCC2CCC(C2)C1 (configuration not stated)	2%	55%	62.9%	9%	82% (active)	93% (active)	15%	54%	76.1% (active)	11%	58%	27.6%	3%	79% (active)	46.9%	8%	81% (active)	79.5% (active)
N#CCc1ccccc1-c1cccc2ccccc12	0%	36%	35.6%	0%	44%	29.4%	-2%	17%	54.8%	3%	24%	41.2%	3%	34%	40%	1%	41%	71.5% (active)
S=c1c2cn[nH]c2nc2scc(-c3ccc(Cl)cc3)n12	1%	98% (active)	45.4%	-29%	97% (active)	49.7%	-27%	98% (active)	65.9%	24%	98% (active)	33.9%	-4%	97% (active)	49%	11%	97% (active)	30.6%
CC1(C)CC(=O)C2=C(C1)Nc1ccccc1CC2c1c[nH]c2ccccc12 (configuration not stated)	-6%	77% (active)	-7.2%	-1%	85% (active)	3.35%	-8%	68%	5.35%	-62%	82% (active)	52.2%	-4%	68%	10.8%	0%	84% (active)	0%
Cc1ccc2c(c1)-c1c(c3c(c4c1-c1cc(C)ccc1CC4)C(=O)OC3=O)CC2	14%	72% (active)	43.9%	10%	43%	16.7%	2%	59%	12.2%	14%	41%	3.45%	4%	47%	7.65%	9%	56%	36.5%
